# Laboratory results from article PMC7862700, “An all-to-all approach to the identification of sequence-specific readers for epigenetic DNA modifications on cytosine”.
# Legend:
# Test in all cases: DAPPL (digital affinity profiling via proximity ligation, sequencing); 10 mM Tris-HCl pH 7.5, 50 mM NaCl, 1 mM DTT, 4% glycerol, room temperature, 30 min; GST-TFs on glutathione beads, 16-mer random dsDNA library, 0.1% formaldehyde crosslink after washing; high values mean tight binding
# Conditions in all cases: protein: recombinant; tags: N-terminal GST; dsDNA, one strand shown
# FLI1 = target: T1, FLI1 (Homo sapiens, UniProt Q01543 1-452)
# T1 sequence: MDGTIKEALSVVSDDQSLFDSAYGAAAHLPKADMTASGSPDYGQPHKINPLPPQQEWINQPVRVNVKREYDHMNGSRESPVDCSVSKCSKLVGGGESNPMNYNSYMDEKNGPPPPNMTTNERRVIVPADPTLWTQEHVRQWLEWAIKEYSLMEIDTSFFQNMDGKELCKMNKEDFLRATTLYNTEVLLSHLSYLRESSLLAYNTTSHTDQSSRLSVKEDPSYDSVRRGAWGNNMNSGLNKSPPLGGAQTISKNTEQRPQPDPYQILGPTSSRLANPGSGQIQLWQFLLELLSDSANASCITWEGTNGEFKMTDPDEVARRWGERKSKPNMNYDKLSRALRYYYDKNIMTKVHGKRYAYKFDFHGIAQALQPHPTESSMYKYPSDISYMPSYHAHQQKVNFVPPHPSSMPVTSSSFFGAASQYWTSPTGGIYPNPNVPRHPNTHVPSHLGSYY
# How it was run: (§1)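 The binding signal reported is, for every hexamer, its read frequency for a factor over its read frequency for the tag-only sample. Reads came from pools of yeast-expressed, GST-fused human transcription factors on glutathione beads, barcoded with DNA and mixed with that sample, which were incubated with 200 nmole of a random double-stranded 16-mer DNA library in Tris/NaCl/DTT/glycerol buffer at room temperature for 30 min. After washing, the pools were crosslinked with 0.1% formaldehyde, proximity-ligated with BsaI/T4 ligase for 1 h at 37 °C, PCR-amplified and sequenced on an Illumina NextSeq500.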
# ELK1 = target: T2, ELK1 (Homo sapiens, UniProt P19419 1-428)
# T2 sequence: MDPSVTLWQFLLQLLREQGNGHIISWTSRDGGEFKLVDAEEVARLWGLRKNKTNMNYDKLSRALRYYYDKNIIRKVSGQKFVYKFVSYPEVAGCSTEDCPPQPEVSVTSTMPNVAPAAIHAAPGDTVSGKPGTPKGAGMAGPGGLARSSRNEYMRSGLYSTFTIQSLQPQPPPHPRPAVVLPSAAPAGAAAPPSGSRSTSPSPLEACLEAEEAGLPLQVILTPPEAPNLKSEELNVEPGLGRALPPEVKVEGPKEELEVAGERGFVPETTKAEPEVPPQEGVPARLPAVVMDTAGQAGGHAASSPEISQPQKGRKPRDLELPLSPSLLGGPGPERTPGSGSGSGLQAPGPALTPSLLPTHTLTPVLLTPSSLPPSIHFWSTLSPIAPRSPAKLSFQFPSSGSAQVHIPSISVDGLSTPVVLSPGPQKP
# How it was run: as §1
# ERG = target: T3, ERG (Homo sapiens, UniProt P11308 1-479)
# T3 sequence: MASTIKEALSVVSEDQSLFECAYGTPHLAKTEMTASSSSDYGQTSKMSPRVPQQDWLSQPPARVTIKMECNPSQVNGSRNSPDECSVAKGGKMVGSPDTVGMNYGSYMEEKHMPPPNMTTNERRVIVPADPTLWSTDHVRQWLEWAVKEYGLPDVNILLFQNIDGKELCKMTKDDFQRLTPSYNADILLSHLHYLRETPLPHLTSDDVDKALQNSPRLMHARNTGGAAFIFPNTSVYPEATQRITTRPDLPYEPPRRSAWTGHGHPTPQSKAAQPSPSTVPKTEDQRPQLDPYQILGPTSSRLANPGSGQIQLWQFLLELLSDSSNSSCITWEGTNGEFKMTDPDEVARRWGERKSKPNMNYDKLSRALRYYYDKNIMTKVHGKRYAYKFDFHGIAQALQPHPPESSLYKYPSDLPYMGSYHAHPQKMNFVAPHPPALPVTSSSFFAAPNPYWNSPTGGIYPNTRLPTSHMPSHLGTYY
# How it was run: as §1
# ELF1 = ELF1 (Homo sapiens, UniProt P32519 1-619)
# How it was run: as §1
# SPIB = SPIB (Homo sapiens, UniProt Q01892 1-262)
# How it was run: as §1
# ELK3 = target: T4, ELK3 (Homo sapiens, UniProt P41970 1-407)
# T4 sequence: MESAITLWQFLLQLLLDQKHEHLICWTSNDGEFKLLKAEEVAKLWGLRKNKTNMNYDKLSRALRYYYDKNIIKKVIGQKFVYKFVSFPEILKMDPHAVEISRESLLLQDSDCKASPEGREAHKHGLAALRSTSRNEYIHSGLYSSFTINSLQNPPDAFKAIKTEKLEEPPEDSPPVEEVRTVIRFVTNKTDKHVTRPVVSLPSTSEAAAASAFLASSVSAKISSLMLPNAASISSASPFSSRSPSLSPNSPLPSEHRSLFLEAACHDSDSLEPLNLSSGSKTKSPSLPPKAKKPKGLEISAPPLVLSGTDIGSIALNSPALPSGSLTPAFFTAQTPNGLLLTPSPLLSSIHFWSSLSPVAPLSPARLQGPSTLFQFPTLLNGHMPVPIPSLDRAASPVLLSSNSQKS
# How it was run: as §1
# FEV = target: T5, FEV (Homo sapiens, UniProt Q99581 1-238)
# T5 sequence: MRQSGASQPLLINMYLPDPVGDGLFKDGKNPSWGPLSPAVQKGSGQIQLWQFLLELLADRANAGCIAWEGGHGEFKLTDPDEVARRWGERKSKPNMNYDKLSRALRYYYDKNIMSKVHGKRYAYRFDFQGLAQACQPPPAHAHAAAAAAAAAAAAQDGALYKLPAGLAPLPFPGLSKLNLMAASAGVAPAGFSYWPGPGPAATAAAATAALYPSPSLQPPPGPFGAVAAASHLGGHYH
# How it was run: as §1
# ETV5 = ETV5 (Homo sapiens, UniProt P41161 1-510)
# How it was run: as §1
# SPIC = target: T6, SPIC (Homo sapiens, UniProt Q8N5J4 1-248)
# T6 sequence: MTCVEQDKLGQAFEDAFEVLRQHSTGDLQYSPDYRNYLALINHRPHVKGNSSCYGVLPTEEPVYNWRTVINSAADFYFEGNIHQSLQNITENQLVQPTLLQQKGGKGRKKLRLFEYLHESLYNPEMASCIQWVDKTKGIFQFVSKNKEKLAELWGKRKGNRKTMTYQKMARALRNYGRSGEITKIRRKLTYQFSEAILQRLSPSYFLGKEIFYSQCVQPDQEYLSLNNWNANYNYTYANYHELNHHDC
# How it was run: as §1
# ELF4 = ELF4 (Homo sapiens, UniProt Q99607 1-663)
# How it was run: as §1
# ETV1 = ETV1 (Homo sapiens, UniProt P50549 1-477)
# How it was run: as §1
# ETV3L = target: T7, ETV3L (Homo sapiens, UniProt Q6ZN32 1-361)
# T7 sequence: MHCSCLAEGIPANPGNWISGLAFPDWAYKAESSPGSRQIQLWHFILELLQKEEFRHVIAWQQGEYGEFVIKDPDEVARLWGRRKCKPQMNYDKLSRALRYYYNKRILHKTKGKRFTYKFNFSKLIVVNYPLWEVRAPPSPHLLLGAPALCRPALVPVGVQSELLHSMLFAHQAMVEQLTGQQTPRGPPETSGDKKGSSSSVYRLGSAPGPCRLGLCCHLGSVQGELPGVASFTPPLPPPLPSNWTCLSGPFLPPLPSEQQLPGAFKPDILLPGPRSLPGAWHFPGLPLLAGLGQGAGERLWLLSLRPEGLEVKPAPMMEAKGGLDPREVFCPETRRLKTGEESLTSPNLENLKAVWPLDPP
# How it was run: as §1
# SPDEF = target: T8, SPDEF (Homo sapiens, UniProt O95238 1-335)
# T8 sequence: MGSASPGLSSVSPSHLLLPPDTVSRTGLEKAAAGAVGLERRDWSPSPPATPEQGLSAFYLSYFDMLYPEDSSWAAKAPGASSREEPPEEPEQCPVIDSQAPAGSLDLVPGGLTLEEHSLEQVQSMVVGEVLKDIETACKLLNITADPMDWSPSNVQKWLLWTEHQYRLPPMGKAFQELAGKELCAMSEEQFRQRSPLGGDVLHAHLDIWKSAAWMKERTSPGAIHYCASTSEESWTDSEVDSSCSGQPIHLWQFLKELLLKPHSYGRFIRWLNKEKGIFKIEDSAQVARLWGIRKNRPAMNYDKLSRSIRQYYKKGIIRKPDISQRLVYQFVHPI
# How it was run: as §1
# ETV3 = target: T9, ETV3 (Homo sapiens, UniProt P41162-2 1-143)
# T9 sequence: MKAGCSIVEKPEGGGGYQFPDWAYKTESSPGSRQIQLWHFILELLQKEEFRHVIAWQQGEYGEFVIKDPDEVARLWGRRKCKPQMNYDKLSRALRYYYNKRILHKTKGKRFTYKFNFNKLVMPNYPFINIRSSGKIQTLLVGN
# How it was run: as §1
# ETV6 = ETV6 (Homo sapiens, UniProt P41212 1-452)
# How it was run: as §1
# Chain of ETV1 (P50549 whole entry): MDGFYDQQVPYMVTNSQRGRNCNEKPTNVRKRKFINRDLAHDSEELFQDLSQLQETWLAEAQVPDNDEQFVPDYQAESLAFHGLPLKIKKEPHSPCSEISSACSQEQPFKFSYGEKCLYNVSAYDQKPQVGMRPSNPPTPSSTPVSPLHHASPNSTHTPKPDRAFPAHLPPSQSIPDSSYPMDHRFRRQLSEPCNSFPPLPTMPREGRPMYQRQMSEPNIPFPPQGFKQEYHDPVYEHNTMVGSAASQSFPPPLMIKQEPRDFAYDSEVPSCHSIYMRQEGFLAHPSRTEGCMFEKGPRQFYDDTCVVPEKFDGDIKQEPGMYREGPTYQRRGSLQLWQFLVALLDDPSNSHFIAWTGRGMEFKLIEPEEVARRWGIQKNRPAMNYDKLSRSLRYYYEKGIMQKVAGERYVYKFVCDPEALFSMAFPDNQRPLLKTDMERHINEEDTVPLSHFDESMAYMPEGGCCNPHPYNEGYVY
# Chain of ELF4 (Q99607 whole entry): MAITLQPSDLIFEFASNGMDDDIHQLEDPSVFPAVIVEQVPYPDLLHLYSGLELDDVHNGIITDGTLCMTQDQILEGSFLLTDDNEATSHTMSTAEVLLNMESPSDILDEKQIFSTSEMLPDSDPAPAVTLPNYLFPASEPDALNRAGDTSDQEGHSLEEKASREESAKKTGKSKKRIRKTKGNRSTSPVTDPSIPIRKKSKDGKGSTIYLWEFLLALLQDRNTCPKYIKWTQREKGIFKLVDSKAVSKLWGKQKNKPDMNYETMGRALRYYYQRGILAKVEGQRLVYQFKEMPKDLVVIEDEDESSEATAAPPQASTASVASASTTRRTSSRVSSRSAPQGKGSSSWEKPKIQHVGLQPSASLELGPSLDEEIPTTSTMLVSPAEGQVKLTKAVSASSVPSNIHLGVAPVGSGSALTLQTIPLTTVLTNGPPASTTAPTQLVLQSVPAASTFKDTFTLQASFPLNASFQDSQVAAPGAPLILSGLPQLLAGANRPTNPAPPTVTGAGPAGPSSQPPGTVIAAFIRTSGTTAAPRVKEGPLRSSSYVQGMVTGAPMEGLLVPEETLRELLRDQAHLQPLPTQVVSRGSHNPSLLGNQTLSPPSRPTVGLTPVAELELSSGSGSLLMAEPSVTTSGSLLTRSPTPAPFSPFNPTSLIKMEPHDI
# Chain of ELF1 (P32519 whole entry): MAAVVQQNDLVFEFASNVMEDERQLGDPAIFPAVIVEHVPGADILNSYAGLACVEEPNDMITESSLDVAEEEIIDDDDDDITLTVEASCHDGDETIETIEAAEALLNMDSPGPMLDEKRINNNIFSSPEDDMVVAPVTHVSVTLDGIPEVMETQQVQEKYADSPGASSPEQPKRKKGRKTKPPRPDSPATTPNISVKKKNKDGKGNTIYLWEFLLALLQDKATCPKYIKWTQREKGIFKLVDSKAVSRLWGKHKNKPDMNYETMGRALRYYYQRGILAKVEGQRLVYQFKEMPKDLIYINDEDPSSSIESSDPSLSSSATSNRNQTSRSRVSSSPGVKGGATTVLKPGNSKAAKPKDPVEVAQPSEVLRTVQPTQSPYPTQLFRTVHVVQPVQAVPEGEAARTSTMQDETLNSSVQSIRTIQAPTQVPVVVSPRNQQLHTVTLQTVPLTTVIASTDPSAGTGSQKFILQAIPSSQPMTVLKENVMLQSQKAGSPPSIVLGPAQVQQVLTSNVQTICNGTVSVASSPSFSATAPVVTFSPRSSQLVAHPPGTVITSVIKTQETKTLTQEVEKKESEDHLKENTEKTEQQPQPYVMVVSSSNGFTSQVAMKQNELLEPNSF
# Chain of ETV6 (P41212 whole entry): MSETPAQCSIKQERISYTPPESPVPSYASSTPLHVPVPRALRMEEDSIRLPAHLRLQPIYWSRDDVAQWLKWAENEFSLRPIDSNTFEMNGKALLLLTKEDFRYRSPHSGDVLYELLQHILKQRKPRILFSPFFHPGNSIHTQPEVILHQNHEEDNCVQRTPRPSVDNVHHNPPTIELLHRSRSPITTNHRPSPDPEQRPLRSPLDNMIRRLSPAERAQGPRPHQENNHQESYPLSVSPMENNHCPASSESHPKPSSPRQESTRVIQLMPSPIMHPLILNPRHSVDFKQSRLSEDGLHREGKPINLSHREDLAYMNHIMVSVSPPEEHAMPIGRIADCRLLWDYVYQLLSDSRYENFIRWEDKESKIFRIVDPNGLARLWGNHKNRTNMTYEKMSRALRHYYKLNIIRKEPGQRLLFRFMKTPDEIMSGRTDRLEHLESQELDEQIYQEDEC
# Chain of ETV5 (P41161 whole entry): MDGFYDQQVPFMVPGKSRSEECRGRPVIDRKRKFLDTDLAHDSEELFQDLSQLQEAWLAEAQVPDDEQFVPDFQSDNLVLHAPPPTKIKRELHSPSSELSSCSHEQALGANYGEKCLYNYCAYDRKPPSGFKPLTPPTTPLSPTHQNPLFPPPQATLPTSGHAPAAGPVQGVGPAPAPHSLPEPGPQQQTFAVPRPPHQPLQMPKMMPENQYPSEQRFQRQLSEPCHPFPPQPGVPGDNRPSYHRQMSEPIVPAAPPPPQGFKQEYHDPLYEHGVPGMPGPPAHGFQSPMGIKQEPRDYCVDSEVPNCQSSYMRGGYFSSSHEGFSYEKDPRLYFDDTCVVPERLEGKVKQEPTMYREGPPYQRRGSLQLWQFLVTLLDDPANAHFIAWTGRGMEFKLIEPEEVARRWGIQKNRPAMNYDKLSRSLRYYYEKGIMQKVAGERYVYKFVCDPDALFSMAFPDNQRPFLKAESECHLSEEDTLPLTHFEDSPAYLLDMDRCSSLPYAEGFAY
# Chain of SPIB (Q01892 whole entry): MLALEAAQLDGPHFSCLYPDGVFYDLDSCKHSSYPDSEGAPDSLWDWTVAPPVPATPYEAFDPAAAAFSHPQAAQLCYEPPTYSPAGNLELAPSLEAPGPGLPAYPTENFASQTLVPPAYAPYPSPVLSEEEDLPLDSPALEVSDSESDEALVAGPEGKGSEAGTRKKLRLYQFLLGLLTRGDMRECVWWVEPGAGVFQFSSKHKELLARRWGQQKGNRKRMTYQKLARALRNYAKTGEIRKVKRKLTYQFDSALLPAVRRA
sequence,measurement,setting,value
GCCCCA,binding signal,FLI1,"1.06 fold enrichment (6-mer frequency, TF over GST control)"
same,binding signal,ELK1,"1.04 fold enrichment (6-mer frequency, TF over GST control)"
same,binding signal,ERG,"1.1 fold enrichment (6-mer frequency, TF over GST control)"
same,binding signal,ELF1,"1.05 fold enrichment (6-mer frequency, TF over GST control)"
same,binding signal,SPIB,"1 fold enrichment (6-mer frequency, TF over GST control)"
same,binding signal,ELK3,"1.1 fold enrichment (6-mer frequency, TF over GST control)"
same,binding signal,FEV,"1.07 fold enrichment (6-mer frequency, TF over GST control)"
same,binding signal,ETV5,"1.02 fold enrichment (6-mer frequency, TF over GST control)"
same,binding signal,SPIC,"1.05 fold enrichment (6-mer frequency, TF over GST control)"
same,binding signal,ELF4,"1.07 fold enrichment (6-mer frequency, TF over GST control)"
same,binding signal,ETV1,"1.03 fold enrichment (6-mer frequency, TF over GST control)"
same,binding signal,ETV3L,"1.12 fold enrichment (6-mer frequency, TF over GST control)"
same,binding signal,SPDEF,"1.03 fold enrichment (6-mer frequency, TF over GST control)"
same,binding signal,ETV3,"1.06 fold enrichment (6-mer frequency, TF over GST control)"
same,binding signal,ETV6,"1.03 fold enrichment (6-mer frequency, TF over GST control)"
